This note sets out measurements from PubChem BioAssay AID720513 (Broad Institute, 2013).

Molecules are shown by their SMILES. About 480 (23%) of roughly 2,100 compounds were called active. Not shown: some 5% with an inconclusive outcome.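 The calls were made as follows: active = fitted curve reaches 40% activation at or below the top valid concentration, in every replicate test; inconclusive = replicate tests disagree on the call; inactive = the rest, including activity in the opposite direction.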 The list is a sample of the results. Results with a measured potency or affinity are listed apart.

The assay is described as follows: activators raising PGC1a acetylation in cells, dose response, cell-based, cherry-picked samples, set 6 (AID 720513).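 Also: cells made to overexpress flag tagged PGC1a plus GCN5 acetyltransferase by viral infection.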 As to conditions: U2OS PGC1a acetylation AlphaLISA, overnight, 0 = neutral, -100 = inhibitor control; series mostly up to 19.5 µM.
In the case of `COc1cc(CNCCN2CCOCC2)ccc1OCc1ccc(Cl)cc1Cl`, the compound was classed as inactive.
For `C[C@@H]1CN([C@H](C)CO)C(=O)c2cc(C#Cc3ccccc3)cnc2O[C@@H]1CN(C)C(=O)c1ccccn1`, the result was inactive.
Consider `O=C(CN1C(=O)C2CC=CCC2C1=O)Nc1nccs1` (stereo not given), for which the result was inactive.
In the case of `CN(C)CCCNC(=O)CC1C[C@H](C(=O)N2CCCCC2)[C@@]2(CCc3ccccc3)c3[nH]c4ccccc4c3CCN2C1=O` (stereo not given in full) it was “inactive”; in that of `COc1ccc(-n2c(C)c([N+](=O)[O-])c3ccc(O)c(CN(C)C)c32)cc1`, “inactive”; in that of `COc1cc(O)c(C(CC(=O)N2CCOCC2)c2ccc(N(C)C)cc2)c(OC)c1` (stereo not given), “inactive”.
`CNC[C@H]1Oc2ccc(NC(=O)CCN3CCOCC3)cc2C(=O)N([C@H](C)CO)C[C@H]1C`: the compound was called inactive.
Consider `C=CCN(c1ccc(C(=O)Nc2ccc3c(c2)OCO3)cc1)S(C)(=O)=O`, for which the compound was called inactive.
As for `Cc1cccc(S(=O)(=O)N2C[C@@H]3N[C@H](C2)C3c2ccc(-c3ccccc3C)cc2)c1` (stereo not given in full), the result was inactive.
In the case of `N#Cc1ccc(-c2ccc(C3[C@@H]4CN(S(=O)(=O)c5ccc(F)cc5)C[C@H]3N4)cc2)cc1` (stereo not given in full) it was “inactive”.
Consider `CCCSc1nnc(Sc2nnnn2-c2ccccc2)s1`, for which the compound was classed as inactive.
For the compound `COc1ccc(CCN2C(=O)CC(C(C)c3ccccc3)C2=O)cc1OC` (stereo not given), the compound was called inactive.
For the compound `COc1ccc(CCN2C(=O)c3[nH]nc(-c4ccccc4O)c3C2c2ccccc2)cc1OC` (stereo not given), the outcome was inactive.
With `CCCCN(C)Cc1c(C)[nH]c2ccccc2c1=O`, the result was inactive.
Consider `CC1(Cc2ccc(Cl)cc2)C(=O)Nc2ccc(-c3cccnc3)cc21` (stereo not given), for which the compound was called inactive.
For `COc1ccccc1-c1ccc([C@@H]2[C@@H](CO)N(C(C)=O)C23CN(C(C)=O)C3)cc1` the value was “inactive”; for `CO[C@H]1CN(C)C(=O)c2cc(NC(=O)Nc3ccc(Cl)cc3)ccc2OC[C@H](C)NC[C@@H]1C`, “inactive”.
For the compound `CO[C@H]1CN(C)C(=O)c2ccc(NC(=O)c3ccc(-c4ccccc4)cc3)cc2OC[C@H](C)NC[C@@H]1C`, the outcome was inactive.
In the case of `CC1CCCN(Cc2c(O)ccc3c4c(c(=O)oc23)CCCC4)C1` (stereo not given), the compound was called inactive.
For the compound `CCc1oc2c(C)c(O)ccc2c(=O)c1-c1ccc2ccccc2n1`, the compound was called inactive.
As to `N#Cc1ccc(Cn2c(=O)c(C#N)c3n(c2=O)CCC3)cc1`, the outcome was inactive.
Consider `CC(C)Cn1cnc2c(N)nc3ccccc3c21`, for which the result was inactive.
In the case of `Cc1ccccc1NC(=O)Nc1ccccc1Br`, the result was inactive.
With `Cc1ccc(C)c(NC(=O)c2nnn(Cc3ccccc3)c2N)c1`, the compound was classed as inactive.
Take `Cc1cc(C)n(-c2ccc(Cl)c(C(=O)OCC(N)=O)n2)n1`: the outcome was inactive.
Regarding `CC(C)(C)c1ccc(CCC2OCC(C[N+]3(C)CCOCC3)O2)cc1` (stereo not given), the call was inactive.
For the compound `Clc1ccccc1CN1CCSCC1`, the call was inactive.
In the case of `COc1ccc(-c2cc(N)n(S(=O)(=O)c3c(F)c(F)c(F)c(F)c3F)n2)cc1OC`, the compound was called inactive.
Regarding `O=C(CCSc1nnc(-c2ccc(O)cc2)o1)N1CCOCC1`, the result was inactive.
Take `O=S(=O)(c1ccccc1)c1ncc(C(F)(F)F)cc1Cl`: the call was inactive.
With `NNS(=O)(=O)c1ccc(Cc2ncc(C(F)(F)F)cc2Cl)s1`, the result was inactive.
Consider `CC(=O)N(c1cccc(C)c1)S(=O)(=O)c1ccc(Cl)cc1`, for which the compound was called inactive.
In the case of `CC(C)NC(=O)N(C)C[C@H]1OCc2cnnn2CCCC(=O)N([C@@H](C)CO)C[C@H]1C`, the compound was classed as inactive.
Take `Oc1ccc(/C=N/Nc2nc(-c3ccc(Cl)cc3)cc(C(F)(F)F)n2)cc1`: the call was inactive.
On to `O=C(OCc1ccccc1)N1CCC2CC1c1cc(-c3ccc(F)cc3)ccc12` (stereo not given), for which the call was inactive.
Take `Cn1cccc1C(=O)OCC(=O)Nc1ccc2c(c1)CCC2`: the call was inactive.
For the compound `COc1cccc(OC)c1NC(=O)C1CCCN1C(=O)NCc1ccccc1` (stereo not given), the result was inactive.
In the case of `O=C(Cc1ccc(-n2cccc2)cc1)NCc1cccs1` it was “inactive”.
Take `CCOc1ccc(NS(=O)(=O)c2ccc3c(c2)oc(=O)n3C)cc1`: the outcome was inactive.
For `O=C(CCC1CCCCC1)NCc1cccs1`, the result was inactive.
Regarding `COc1ccc(Cl)cc1NC(=O)CN1CCC(n2nnc3cc(C)ccc32)CC1`, the compound was called inactive.
For the compound `CCOc1ccc(N(C(=O)Nc2ccccc2)C2=NCCC2)cc1`, the compound was called inactive.
`O=C(NCC[C@@H]1CC[C@H](NS(=O)(=O)c2ccccc2)[C@@H](CO)O1)c1ccccc1F`: the compound was classed as inactive.
In the case of `CCOC(=O)C1CCCN(C(=O)CSc2ccc(Br)cc2)C1` (stereo not given) it was “inactive”; in that of `CCCNC(=O)Nc1ccc2c(c1)C(=O)N(C)C[C@H](OC)[C@H](C)CN(CC1CCCC1)[C@@H](C)CO2`, “inactive”.
`O=C(Cc1ccccn1)N[C@H]1CC[C@H](CCn2cc(-c3ccccc3)nn2)O[C@@H]1CO`: the compound was called inactive.
In the case of `CCNC(=O)C1(C)CCCN1Cc1ccccc1Cl` (stereo not given) it was “inactive”.
In the case of `N#CC(C#N)=c1ccc2c(c1)NC1(CCCCC1)N=2`, the compound was called inactive.
For the compound `O=C(c1ccco1)N(Cc1ccc([N+](=O)[O-])cc1)c1ccc(Br)cc1`, the call was inactive.
In the case of `C#CCN(C[C@@H]1[C@@H](OC(=O)NCC2CCCCC2)[C@@H](OC(=O)NCC2CCCCC2)Cn2c(=O)ccc(=O)n21)S(=O)(=O)c1ccc(C)cc1` it was “inactive”.
Regarding `COc1ccc(OCCCC(=O)OCC(=O)Nc2c(C)nn(-c3ccccc3)c2C)cc1`, the outcome was inactive.
In the case of `O=C(C[C@@H]1C=C[C@@H](NC(=O)Nc2ccc(C(F)(F)F)cc2)[C@H](CO)O1)NCc1ccccn1` it was “inactive”; in that of `C[C@@H]1CN([C@@H](C)CO)C(=O)CCCn2nncc2CO[C@@H]1CN(C)C(=O)NC1CCCCC1`, “inactive”.
As to `Cc1cc(C)c(C(=O)/C=C/c2ccc(C(C)C)cc2)c(=O)[nH]1`, the compound was classed as inactive.
Turning to `C[C@H]1CN([C@@H](C)CO)S(=O)(=O)c2ccc(C3=CCCC3)cc2O[C@H]1CN(C)Cc1cncnc1`, the result was inactive.
For `O=S(=O)(Nc1cc(Sc2ncn[nH]2)c(O)c2ccccc12)c1ccccc1` the value was “inactive”; for `COc1ccc(NC(=O)N[C@@H]2CC[C@H](CCn3cc(-c4ccccc4F)nn3)O[C@@H]2CO)cc1`, “inactive”; for `O=C(Cn1ncc(Cl)c(Cl)c1=O)c1ccc(Cl)cc1`, “inactive”.
`O=C(Cn1ncc(Cl)c(Cl)c1=O)c1ccc2c(c1)OCCO2`: the call was inactive.
`O=C(Cn1ncc(Cl)c(Cl)c1=O)N1CCN(S(=O)(=O)c2ccc3ccccc3c2)CC1`: the compound was called inactive.
Take `Cc1ccc(NC(=O)Cn2ncc(Cl)c(Cl)c2=O)cc1S(=O)(=O)N1CCCCC1`: the call was inactive.
As for `C[C@H](CO)N1C[C@H](C)[C@@H](CN(C)Cc2cccnc2)Oc2cc(C#CC3CCCCC3)ccc2S1(=O)=O`, the compound was classed as inactive.
For `Cc1noc(C)c1NC(=O)N(C)C[C@@H]1Oc2ccc(NS(=O)(=O)c3cn(C)cn3)cc2C(=O)N([C@@H](C)CO)C[C@@H]1C` the value was “inactive”.
For the compound `CN=C1c2cc3cc(OC)ccc3n2CCN1Cc1ccccc1`, the compound was called inactive.
As to `Cc1cc(N2CCN(C)CC2)nc(=S)[nH]1`, the result was inactive.
For the compound `COc1cc(OC)cc(C(=O)N[C@H](C(=O)OCC(=O)NC(=O)NC(C)(C)C)C(C)C)c1`, the call was inactive.
For `OC[C@H]1[C@@H](c2ccc(C#CC3CCCC3)cc2)[C@@H]2CN(CCC(F)(F)F)CCCCN12` the value was “inactive”; for `N#C[C@@H]1[C@H](c2ccccc2C2=CCCCC2)[C@H](CO)N1C(=O)Cc1ccncc1`, “inactive”.
In the case of `NC(=O)c1oc2ccccc2c1NC(=O)C1CC(=O)N(c2ccccc2)C1` (stereo not given), the call was inactive.
Take `CN(C)C(=O)C[C@H]1CC[C@@H](NC(=O)C2CCC2)[C@H](CO)O1`: the compound was called inactive.
As for `COCCOc1ccc(C(F)(F)F)cc1NC(=O)CN1C(=O)NC2(CCCc3ccccc32)C1=O` (stereo not given), the result was inactive.
Turning to `CCOC(=O)c1[nH]c(C)c(C(=O)Nc2cc(Cl)ccc2C)c1C`, the compound was classed as inactive.
Turning to `CCOC(=O)c1[nH]c2ccc(OC)cc2c1NC(=O)c1ccc2c(c1)OCO2`, the outcome was inactive.
As to `O=c1c2c(nc3c(-c4ccc(Cl)cc4)c[nH]n13)CCCC2`, the outcome was inactive.
As for `CC(C)(O)c1cc(=O)sc2nc3ccccc3n12`, the compound was classed as inactive.
In the case of `O=C(NC1CCCC1)C(c1ccncc1)N(Cc1ccccc1F)C(=O)c1csnn1` (stereo not given), the compound was called inactive.
For `O=C(NC1CCCC1)C(c1ccccc1)N(Cc1ccc(F)cc1)C(=O)c1csnn1` (stereo not given) the value was “inactive”.
Take `CC(=O)N(C)C[C@H]1Oc2ncc(C#CCc3ccccc3)cc2C(=O)N([C@@H](C)CO)C[C@H]1C`: the call was inactive.
As for `C[C@@H]1CN([C@@H](C)CO)C(=O)CCCn2cc(nn2)CO[C@H]1CN(C)C(=O)Cc1ccccc1`, the compound was called inactive.
As to `C[C@@H]1CN([C@H](C)CO)C(=O)c2cccc(NC(=O)Nc3cccc4ccccc34)c2O[C@H]1CN(C)S(C)(=O)=O`, the call was inactive.
Regarding `CCn1c(=N)n(CC(=O)c2ccc(OC)c(OC)c2)c2ccccc21`, the outcome was inactive.
For `CC(=O)Oc1ccc(-c2csnn2)cc1` the value was “inactive”; for `CCCNC(=O)CN(C)C(=O)c1n[nH]c2ccccc12`, “inactive”.
`O=c1[nH]c(=O)c2[nH]c(=S)[nH]c2[nH]1`: the result was inactive.
With `CC(C)c1ccc(NC(=O)c2n[nH]c(=O)c3ccccc23)cc1`, the outcome was inactive.
As to `COc1ccc2nc3cc(Cl)ccc3c(Nc3cc(CN4CCCC4)c(O)c(CN4CCCC4)c3)c2n1`, the compound was called inactive.
As to `Cc1noc(C)c1NC(=O)Nc1ccc2c(c1)C(=O)N([C@H](C)CO)C[C@@H](C)[C@@H](CN(C)S(=O)(=O)c1ccc(F)cc1)OCCCC[C@@H](C)O2`, the compound was called inactive.
On to `COc1cc2[nH]c(=O)n(CCCC(=O)NCCc3ccccc3)c(=O)c2cc1OC`, for which the compound was called inactive.
Regarding `CCCCC(=O)NCCc1cc2c(OC)ccc(OC)c2[nH]c1=O`, the compound was called inactive.
Regarding `COc1cccc(NC(=O)CN(C)C(=O)CNC(=O)c2ccccc2F)c1`, the result was inactive.
On to `Cn1nnnc1SCC(=O)NCc1cccc(C(=O)O)c1`, for which the compound was called inactive.
As to `CCCN(C)C[C@H]1Oc2cc(C#C[C@@H](C)O)ccc2S(=O)(=O)N([C@@H](C)CO)C[C@H]1C`, the result was inactive.
`CCn1cc([N+](=O)[O-])c(C(=O)NCc2ccc3c(c2)OCO3)n1`: the compound was called inactive.
Take `COC(=O)c1ccccc1N(C)S(=O)(=O)c1cc2c(cc1C)OCC(=O)N2`: the call was inactive.
`Cc1ccc(CNC(=O)CCS(=O)(=O)c2cc3c(cc2Cl)NC(=O)CO3)cc1`: the compound was called inactive.
